# Measured values as given in PubChem BioAssay (NCATS).
# Results filed as inconclusive are left out. A call without a number means that no potency is given here. More than one record can exist for a structure, and the calls need not agree. Calls of active or inactive are those of the source. Calls come from the whole dose curve; as a rule, active = well fitted curve in the direction sought with a large enough effect; inconclusive = small, poorly fitted or top-dose-only effect, or another doubt; inactive = no such curve, though single readings can be large; an effect the other way counts as inactive or inconclusive.
# Tests used:
# [1] = Quantitative highthroughput screen to assess conditional lethalithy of NOMO1 cells grown in RPMI1640 with untreated serum (RPMI+s) (AID 1963876); note: nearly all actives have a fitted effect of over 35% in size; note: potency is the fitted concentration of half-maximal effect
# Method in brief: (§1)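 Each medium arm—HPLM with 10% dialyzed FBS, or RPMI1640 with 5 mM glucose and 10% untreated or dialyzed FBS—was screened against an 11-point, 3-fold compound titration for 48 h at 37 °C, with CellTiter-Glo luminescence as endpoint.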
# [2] = Quantitative highthroughput screen to assess conditional lethalithy of NOMO1 cells grown in RPMI1640 with dialyzed fetal bovine serum (RPMI+ds) (AID 1963877); note: nearly all actives have a fitted effect of over 30% in size; note: potency is the fitted concentration of half-maximal effect; for viability: series mostly up to about 46 µM
# Method in brief: as §1
# [3] = Quantitative highthroughput screen to assess conditional lethalithy of P12 Ichikawa cells grown in Human Plasma-Like Medium with dialyzed fetal bovine serum (HPLM+ds) (AID 1963879); details: Potency: viability; note: series mostly up to about 46 µM; nearly all actives have a fitted effect of over 35% in size
# Method in brief: as §1
# [4] = Quantitative highthroughput screen to assess conditional lethalithy of P12 Ichikawa cells grown in RPMI1640 with dialyzed fetal bovine serum (RPMI+ds) (AID 1963880); details: Potency: P12-Ichikawa viability; note: nearly all actives have a fitted effect of over 35% in size
# Method in brief: as §1
# [5] = Quantitative highthroughput screen to assess conditional lethalithy of P12 Ichikawa cells grown in RPMI1640 with untreated serum (RPMI+s) (AID 1963881); details: Potency: viability; note: series mostly up to about 46 µM; nearly all actives have a fitted effect of over 35% in size
# Method in brief: as §1
# [6] = Quantitative highthroughput screen to assess conditional lethalithy of SEM cells grown in Human Plasma-Like Medium with dialyzed fetal bovine serum (HPLM+ds) (AID 1963882); note: nearly all actives have a fitted effect of over 35% in size; note: potency is the fitted concentration of half-maximal effect; for viability: series mostly up to about 46 µM
# Method in brief: as §1
# [7] = Quantitative highthroughput screen to assess conditional lethalithy of SEM cells grown in RPMI1640 with unreated serum (RPMI+s) (AID 1963883); note: nearly all actives have a fitted effect of over 35% in size; note: potency is the fitted concentration of half-maximal effect
# Method in brief: as §1
# [8] = Quantitative highthroughput screen to assess conditional lethalithy of SEM cells grown in RPMI1640 with dialyzed fetal bovine serum (RPMI+ds) (AID 1963884); note: nearly all actives have a fitted effect of over 35% in size; note: potency is the fitted concentration of half-maximal effect; for viability: series mostly up to about 46 µM
# Method in brief: as §1
# [9] = Quantitative highthroughput screen to assess conditional lethalithy of NOMO1 cells grown in Human Plasma-Like Medium with dialyzed fetal bovine serum (HPLM+ds) (AID 1963878); note: nearly all actives have a fitted effect of over 35% in size; note: potency is the fitted concentration of half-maximal effect
# Method in brief: as §1
# [10] = Cellular viability qHTS for adrenocortical cancer (ACC) cell line SW-13 (AID 1963989); details: SW-13 ACC cells viability, CellTiter-Glo, 48 h; activity (max response): stronger effect = lower value;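 note: cells grown in serum-free medium with ITS supplement; nearly all actives have a fitted effect of over 65% in size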
# Method in brief: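 48 h treatment, SW-13 in ITS/DMEM serum-free; doses up to 46 uM; readout CellTiter-Glo luminescence; curve fit four-parameter logistic.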
# [11] = Cellular viability qHTS for adrenocortical cancer (ACC) cell line NCI-H295R (AID 1963990); note: nearly all actives have a fitted effect of over 60% in size; note: potency is the fitted concentration of half-maximal effect
# Method in brief: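 Compound titrations (up to 46 uM final) are applied to NCI-H295R cultures for 48 h at 37C. Viable cell number is estimated by CellTiter-Glo signal, normalised to DMSO and doxorubicin controls.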
SMILES,Potency [1],Potency [2],Potency [3],Potency [4],Potency [5],Potency [6],Potency [7],Potency [8],Potency [9],activity (max response) [10],Potency [11]
O=c1c(-c2ccc(O)cc2)coc2cc(O[C@@H]3O[C@H](CO)[C@H](O)[C@H](O)[C@H]3O)ccc12,inactive,inactive,inactive,inactive,inactive,14.8 µM (active),,,,,
CN[C@H]1[C@@H](O)[C@@H]2O[C@@H]3O[C@H](C)CC(=O)[C@]3(O)O[C@@H]2[C@@H](NC)[C@H]1O,inactive,inactive,inactive,inactive,inactive,inactive,inactive,,,,
CNC1[C@H](O)C(O[C@@H]2C(O)C(O[C@H]3O[C@H]([C@@H](C)NC)CC[C@H]3N)[C@@H](N)C[C@H]2N)OC[C@]1(C)O (some centres undefined),inactive,inactive,inactive,inactive,inactive,inactive,inactive,inactive,,,
CCN(CC)CCOc1ccc(Cc2ccccc2)cc1,10.5 µM (active),inactive,,,inactive,,4.18 µM (active),8.33 µM (active),7.43 µM (active),-24% (inactive),18.4 µM (active) and inactive
COc1ccc(C(C)=O)c(O)c1,2.64 µM (active),2.96 µM (active),,,,inactive,inactive,inactive,0.935 µM (active),,
CC(CCc1ccc(O)cc1)NCCc1ccc(O)c(O)c1 (centres undefined),inactive,inactive,,,,20.9 µM (active),20.9 µM (active),20.9 µM (active),inactive,-9.68% (inactive),inactive
Clc1ccc2c(N3CCN(CCCN4CCN(c5ccnc6cc(Cl)ccc56)CC4)CC3)ccnc2c1,inactive,inactive,,,,,7.24 µM (active),,inactive,-23.4% (inactive),inactive
